# RecA intein inh: Mtb RecA intein splicing inhibition | inhibition, % (no concentration beside the values) | P9WHJ3 | cell-free RecA intein splicing, fluorescence | 290,000 tested, 0.75% active; in the data active = inhibition above about 30%;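 also: 0% = vehicle wells and 100% = reference inhibitor control wells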
# CCHFV vOTU inh: CCHFV vOTU protease inhibition; inhibition, % at 11.5 µM; 370,000 tested, 0.55% active; Pep-AMC fluorescence; AID 651958; in the data active = inhibition above about 30%; also: 0% = vehicle wells with enzyme and 100% = no enzyme wells
# GDH-TPI counter-1: counter-screen for M. tuberculosis FBA inhibitors: GDH-TPI coupled enzymes | GDH-TPI coupled enzyme counterscreen, NADH absorbance | inhibition, % at 4.8 µM | 360,000 tested, 1.2% active | AID 588335; in the data active = inhibition above about 30%;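 also: 0% = DMSO wells and 100% = wells lacking the enzyme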
# Mtb FBA inh: inhibits M. tuberculosis FBA enzyme; P9WQA3; purified M. tuberculosis FBA, fluorescence read-out; inhibition, % at 1 µM; 360,000 tested, 2.3% active; AID 588726;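 also: 0% = vehicle and 100% = reference inhibitor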
# Target sequence (P9WQA3 whole entry, looked up): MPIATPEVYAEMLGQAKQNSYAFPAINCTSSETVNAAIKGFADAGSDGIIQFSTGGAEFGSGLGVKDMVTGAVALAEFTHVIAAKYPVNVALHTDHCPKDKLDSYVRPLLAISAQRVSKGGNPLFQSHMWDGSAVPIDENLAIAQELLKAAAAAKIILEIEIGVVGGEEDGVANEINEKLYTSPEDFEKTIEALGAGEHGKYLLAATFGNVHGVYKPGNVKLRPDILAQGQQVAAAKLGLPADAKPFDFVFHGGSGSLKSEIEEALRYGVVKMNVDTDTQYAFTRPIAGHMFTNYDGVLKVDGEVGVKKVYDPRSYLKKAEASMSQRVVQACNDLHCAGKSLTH
# Mtb FBA inh conf: Mtb FBA inhibition, confirmed. purified M. tuberculosis FBA, fluorescence read-out. shares compounds with Mtb FBA inh. inhibition, % at 1 µM. 5,600 tested, 78% active;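 also: 0% = vehicle wells and 100% = reference inhibitor wells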
# GDH-TPI counter-2: inhibits GDH-TPI coupling enzymes, flagging Mtb FBA hits. GDH-TPI coupled enzyme counterscreen, fluorescence. inhibition, % at 1 µM. shares compounds with Mtb FBA inh. AID 652141. 5,600 tested, 81% active; in the data active = inhibition above about 10%
# GDH-TPI DR: inhibits GDH-TPI coupling enzymes in dose response; shares compounds with Mtb FBA inh; GDH-TPI coupled enzyme assay, fluorescence, artifact counterscreen; IC50, µM; 170 tested, 79% active; AID 652145; call rule not given here
# Active calls of the source: *; x = no result given; + = active, no number. Most compounds without a hit are left out; they make up all but 4.2% or so of the library. Rule as the data show it, unless noted: active = inhibition above about 27%; inactive = the rest.
SMILES,RecA intein inh,CCHFV vOTU inh,GDH-TPI counter-1,Mtb FBA inh,Mtb FBA inh conf,GDH-TPI counter-2,others
Cc1nc2cc(-c3ccccc3)[nH]n2c(=O)c1C,-2.1,-8.9,5.7,33.4*,95.0*,62.3*,
CCCCOc1ccc(Cl)cc1Nc1nc(NCCO)nc(N2CCCC2)n1,9.5,18.2,1.8,3.7,x,x,
COCCCNC(=O)C[C@H]1C[C@@]2(C(=O)OC)C(=C[C@H](C(C)C)O[C@@H]2C2CC2)N(Cc2ccc(Cl)cc2Cl)C1=O,x,21.5,x,x,x,x,
Cc1ccc2nc(-c3ccc(NC(=O)CN(c4ccccc4C)S(C)(=O)=O)cc3)sc2c1,0.1,-27.3,11.5,89.5*,+,+,
CS(=O)(=O)c1ccccc1C(=O)Nc1ccc(-c2nc3ccccc3[nH]2)cc1,-1.9,23.8,27.8,0.7,x,x,
CCCCCCN1CCS(=O)(=O)N(Cc2ccccc2)C(C(=O)OC)C1 (centres undefined),x,5.0,x,x,x,x,
Cc1ccn2c(c1)nc(=O)c1cc(S(=O)(=O)N3CCOCC3)ccc12,-0.1,-38.8,9.6,79.1*,152.6*,108.7*,
Cc1cc(OCC(=O)N2CCC(C(=O)O)CC2)c2c(C)c(C)c(=O)oc2c1,-2.4,-12.0,8.8,86.6*,-5.2,-6.5,
C(=N\n1cnnc1)/c1nc2ccccc2[nH]1,-0.5,-31.6,20.1,74.1*,60.2*,49.2*,
Cc1c(C(=O)Nc2ccc(Cl)cc2)c2ccccn2c1CCc1ccncc1,0.4,-16.0,7.7,31.6*,11.9,0.9,GDH-TPI DR=0.974*
CC(c1ccccc1)N1C(=O)c2cccnc2C1=O (centres undefined),-3.3,-4.3,12.4,-0.2,x,x,
CCCCCc1c2c(cc(O)c1C(=O)O)OC(=O)c1cc(C(=O)CCCC)c(OC)cc1O2,x,22.8,2.0,-2.2,x,x,
CCCC(=O)Nc1ccc2c(c1)nc1n2CCN(C2CCCCC2)C1,-5.5,-34.7,4.9,63.5*,193.9*,177.7*,
O=C(Oc1ccc(Br)cc1C(=S)N1CCCC1)c1ccccc1Cl,1.7,3.2,1.9,0.9,x,x,
O=C(Nc1ccc(Cl)cc1)OC1CCC12CCC(c1ccccc1)CC2 (centres undefined),x,10.0,x,x,x,x,
Cn1cccc2[nH]c(=O)nc1-2,0.2,-13.2,9.1,36.6*,78.0*,54.5*,
Cc1ccccc1N(CC(=O)NCC1CCCO1)C(=O)C1(C)CC(=O)N=C2C=CC=CN21 (centres undefined),0.8,-84.0,-1.3,85.9*,106.1*,79.4*,
CSCC[C@H](NC(=O)c1cc2c([nH]c3ccccc32)c(-c2ccccc2)n1)C(=O)O,1.2,-23.0,11.8,47.4*,24.0,15.3*,
CC(C)n1nnnc1C1(C)CCCCC(=O)N1Cc1cccc(C(F)(F)F)c1 (centres undefined),x,0.6,x,x,x,x,
COc1ccc(-c2cc(C(=O)N3CCN(C(=O)c4ccccc4F)CC3)[nH]n2)cc1,-0.2,6.2,7.8,0.1,x,x,
Cc1ccccc1NC(=O)/C(=C\c1cccs1)NC(=O)c1ccccc1,x,-3.1,25.7,-0.1,x,x,
COCCNC(=O)c1cc2c(-c3ccc(Cl)cc3)nn(C)c2s1,x,-29.6,5.3,79.0*,69.3*,53.8*,
Cc1cc2cc(C#N)c(NCCNC(=S)NCCCN3CCOCC3)nc2cc1C,-39.8,-26.9,10.5,40.3*,+,+,
COC(=O)Nc1ccc(C)cc1NC(=O)OC,-3.0,5.4,6.5,4.1,x,x,
COc1ccc(NC(=O)C(Sc2ccccc2)c2ccccc2)c(OC)c1 (centres undefined),7.8,5.5,0.0,72.4*,44.6*,33.4*,
SMILES,RecA intein inh,CCHFV vOTU inh,GDH-TPI counter-1,Mtb FBA inh,Mtb FBA inh conf,GDH-TPI counter-2,others
NC(=O)c1ccccc1N,1.3,-29.0,6.2,86.5*,77.8*,54.2*,
COc1ccc(S(=O)(=O)N2CCCCCC2)cc1C(=O)Nc1cc(C)ccn1,x,8.8,4.5,2.8,x,x,
COc1ccc(-c2oc3ccc(N4CCOCC4)cc3c2C#CCO)cc1,1.7,-11.4,47.1*,33.3*,47.7*,35.4*,
CCOc1ccc2oc(C(=O)OCC(=O)NCC3CCCO3)c(C)c2c1 (centres undefined),x,-13.1,4.5,39.4*,16.5,13.0*,
COc1cc(SC)ccc1C(=O)NCC1CCCO1 (centres undefined),-2.3,1.6,7.4,2.0,x,x,
CCOC(=O)N1CCN(C(c2ccnc3ccccc23)c2nnnn2-c2ccc3c(c2)OCCO3)CC1 (centres undefined),x,-6.7,x,x,x,x,
Cc1ccc(-c2cc(C(=O)N3CCN(c4ccccc4O)CC3)c3ccccc3n2)o1,-1.7,-42.0,7.3,38.1*,106.4*,103.4*,
Cc1c(-c2cc(C(=O)O)c3ccccc3n2)cnn1C,-0.8,-49.6,5.0,97.2*,135.7*,112.7*,
CCOC(=O)[C@@]12CN(C(=O)OC(C)(C)C)CC=C1N(Cc1ccc(OC)cc1)C(=O)[C@H]2CC(=O)NCc1ccc(C)o1,x,7.7,x,x,x,x,
COc1cc(OC)cc(C(=O)N2CCC(C(=O)NCCc3ccccc3)CC2)c1,x,-4.9,0.0,1.2,x,x,
O=[N+]([O-])c1ccc2nc(-[n+]3c(-c4ccccc4)cc(-c4ccccc4)cc3-c3ccccc3)[nH]c2c1,11.5,x,24.8,-1.5,x,x,
CC(=O)Nc1cccc(NC(=O)CSc2nc(=O)n(CCN3CCOCC3)c3c2CCCC3)c1,0.1,7.4,3.5,-2.2,x,x,
Cc1cc(-c2ccccc2)[nH]c(=O)c1C#N,-7.7,-13.2,27.4,68.9*,66.9*,51.7*,
Oc1cccc2c(NC(=S)Nc3ccc(SC(F)F)cc3)cccc12,13.8,11.0,3.9,30.3*,+,+,
c1ccc(CNc2nc(Oc3ccncc3)c3sccc3n2)cc1,x,-66.0,2.2,39.5*,+,+,
O=C(COc1ccc2ccc(=O)oc2c1)N1CCC(C(=O)O)(c2ccccc2)CC1,19.9,-12.9,1.0,27.1*,+,+,
CC(C)CC1C(=O)N(Cc2cn(CC3CCCCC3)nn2)CCS(=O)(=O)N1Cc1ccc(-c2cccc(CO)c2)cc1 (centres undefined),x,6.3,-0.9,-2.6,x,x,
CCCCNC(=O)C[C@@H]1C[C@@]2(C(=O)OC)CC(C)(C)CC=C2N(CCc2ccc(OC)c(OC)c2)C1=O,x,0.9,x,x,x,x,
CCN(CC)C(=O)c1cccc(NC(=O)C2CCN(C(=O)c3cccs3)CC2)c1,x,14.6,3.5,2.4,x,x,
O=C(CN(c1ccccc1)S(=O)(=O)c1ccc(Cl)cc1)Nc1cccnc1,1.0,2.2,-5.2,2.0,x,x,
O=C(CSc1nnc(-c2cccs2)n1C1CC1)NC1CCS(=O)(=O)C1 (centres undefined),x,-6.1,9.2,-1.1,x,x,
CN(C)c1ccc(NC(=O)Cc2ccccc2)c2ccccc12,-1.5,-11.8,5.7,29.0*,38.7*,33.8*,
CS(=O)(=O)Nc1ccccc1C(=O)NCC1(N2CCCCC2)CCCCC1,-1.7,-16.3,-2.2,44.6*,8.9,-5.0,
CCC(C)(C)NC(=S)Nc1ccc(-c2nc3ccc(C)cc3s2)cc1,-6.3,-107.9,28.3,91.9*,1.9,-3.0,
